Source: PubChem BioAssay (Tox21)
Unmarked numbers belong to inactive results. Activity calls are given as the source filed them. Calls follow the shape of the full dose curve.

The molecules below were run against Acetylcholinesterase (Homo sapiens) (UniProt P22303) (assay: Acetylcholinesterase (AChE) small molecule antagonists: enzyme-based qHTS assay with human liver microsomes (AID 1347399; also: nearly all actives have a fitted effect of over 60% in size)). Conditions: Potency: qHTS inhibition; outcome: qHTS inhibition; series mostly up to 115 µM; activity change, negative = inhibition: at the top concentration.
Excerpt: National Center for Advancing Translational Sciences [NCATS]
Division of Preclinical Innovation [DPI]
U.S. Environmental Protection Agency [EPA]
National Institutes of Environmental Health Sciences [NIEHS]
National Toxicology Program [NTP]
U.S. Food and Drug Administration [FDA]
Acetylcholinesterase (AChE) is the primary cholinesterase in the body that hydrolyzes a key neurotransmitter, acetylcholine. Inhibition of AChE activity can lead to neurotoxicity. The known inhibitors include organophosphorous pesticides (OP), chemical warfare agents, drugs, and various phytochemicals. Some compounds like OP compounds may need metabolic activation to be active AChE inhibitors. The cytochrome P450 (CYP) superfamily in the human microsomes is responsible for the metabolism of various endogenous and exogenous compounds.
An enzyme-based assay with the recombinant human AChE, human liver microsomes and Amplite Colormetric acetylcholinesterase assay kit (AAT Bioquest, Sunnyvale, CA) was used to evaluate compounds in the Tox21 10K library that need metabolic activation for AChE inhibition. The assay uses 5, 5-dithiobis-(2-nitrobenzoic acid) (DTNB) to quantify the thiocholine produced from the hydrolysis of acetylthiocholine by AChE.
Tox21 Assay Protocol Summary:
For the enzyme-based AChE assay with microsomes addition, a mixture of human AChE (50 mU/mL) and human liver microsomes (0.25 mg/mL, final concentration) in 3 uL/well was dispensed into black, clear-bottom 1536-well plates using a Multidrop Combi dispenser (Thermo Scientific, MA). Then, 23 nL of compound or DMSO (vehicle control) was transferred into the assay plates by a Pintool Station (Wako Automation, CA). Following compound addition, 1 uL of NADPH (0.25 mg/mL, final concentration) was transferred to the assay plate by a Flying Reagent Dispenser (Beckman Coulter, CA). The plates were incubated for 30 min at 37 C and 5% CO2, followed by the addition of 4 uL of colorimetric detection cocktail solution (DTNB, acetylthiocholine) into each well using a Flying Reagent Dispenser (Beckman Coulter, CA) and then 10 min incubation at room temperature.
% is scaled to controls: 0 for no effect and ±100 for the full control effect.

Acetylcholinesterase (Homo sapiens), sequence (P22303 whole entry, looked up): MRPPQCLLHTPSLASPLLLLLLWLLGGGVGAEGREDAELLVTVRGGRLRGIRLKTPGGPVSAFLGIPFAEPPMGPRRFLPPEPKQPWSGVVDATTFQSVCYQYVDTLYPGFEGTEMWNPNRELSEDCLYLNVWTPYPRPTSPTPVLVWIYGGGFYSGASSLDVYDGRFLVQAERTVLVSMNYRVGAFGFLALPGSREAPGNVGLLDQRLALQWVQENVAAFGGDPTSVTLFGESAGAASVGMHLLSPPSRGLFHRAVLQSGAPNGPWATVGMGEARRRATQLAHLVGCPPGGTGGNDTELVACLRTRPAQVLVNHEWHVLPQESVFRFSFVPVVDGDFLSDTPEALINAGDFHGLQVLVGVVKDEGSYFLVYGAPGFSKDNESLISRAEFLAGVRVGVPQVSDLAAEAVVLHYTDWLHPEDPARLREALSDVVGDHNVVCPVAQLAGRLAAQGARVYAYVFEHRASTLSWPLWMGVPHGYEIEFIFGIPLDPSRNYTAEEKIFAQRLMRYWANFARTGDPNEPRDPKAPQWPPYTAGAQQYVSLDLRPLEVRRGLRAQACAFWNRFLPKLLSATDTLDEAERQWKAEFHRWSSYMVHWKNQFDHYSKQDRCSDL

| SMILES | activity change, negative = inhibition | Potency |
| --- | --- | --- |
| Cc1c[nH]c(=O)[nH]c1=O | 6.42% | – |
| NC(=O)c1ccc([N+](=O)[O-])cc1 | -1.32% | – |
| CC(C)(C)S | 0.836% | – |
| CN1CC(=O)NC1=N | 0.443% [at 53 µM] | – |
| CO[C@H]1C=CO[C@@]2(C)Oc3c(C)c(O)c4c(O)c(c(/C=N/N5CCN(C)CC5)c(O)c4c3C2=O)NC(=O)/C(C)=C\C=C[C@H](C)[C@H](O)[C@@H](C)[C@@H](O)[C@@H](C)[C@H](OC(C)=O)[C@@H]1C | – | inactive |
| O=C1c2ccccc2C(=O)N1SC1CCCCC1 | -12.1% | – |
| Oc1cccc2cc3cccc(O)c3c(O)c12 | 0.891% | – |
| CSCC[C@H](NC(=O)[C@H](Cc1c[nH]c2ccccc12)NC(=O)CCNC(=O)OC(C)(C)C)C(=O)N[C@@H](CC(=O)O)C(=O)N[C@@H](Cc1ccccc1)C(N)=O | -3.77% [at 53 µM] | – |
| COc1ccccc1OCC1CNC(=O)O1 (stereo not given) | 0.168% [at 53 µM] | – |
| CC(=O)NCCCCCC(=O)O | -0.753% [at 53 µM] | – |
| C=C/C=C/C=C/CCCCC | -1.78% [at 23.6 µM] | – |
| COC(=O)CCCCC(CCSS/C(CCO)=C(\C)N(C=O)Cc1cnc(C)nc1N)SC(C)=O (stereo not given) | -0.168% [at 53 µM] | – |
| C[C@]12C=CC(=O)C=C1[C@@H](F)C[C@@H]1[C@@H]2[C@@H](O)C[C@@]2(C)[C@H]1CC[C@]2(O)C(=O)CO | 0.0023% [at 53 µM] | – |
| CC(=O)Nc1ccc(N=Nc2cc(C)ccc2O)cc1 | 13.5% | – |
| COCCC(=O)OC | -1.3% | – |
| O=[N+]([O-])c1cccc(Cl)c1Cl | 0.341% | – |
| NC(=O)c1cn(Cc2c(F)cccc2F)nn1 | -2.27% [at 53 µM] | – |
| COc1ccc(N)c(C)c1 | – | inactive |
| CC1(C)C(O)C(C)(C)C1O (stereo not given) | 0.306% | – |
| COC(=O)N[C@H](C(=O)N[C@@H](Cc1ccccc1)[C@@H](O)CN(Cc1ccc(-c2ccccn2)cc1)NC(=O)[C@@H](NC(=O)OC)C(C)(C)C)C(C)(C)C | -0.784% [at 53 µM] | – |

| SMILES | activity change, negative = inhibition | Potency |
| --- | --- | --- |
| C=CCCC=C | -5.99% | – |
| Cc1ccccc1OCC1CO1 (stereo not given) | -1.21% | – |
| CC/C(C)=N\O[Si](C)(O/N=C(\C)CC)O/N=C(\C)CC | -0.987% | – |
| CC(C)NC(=O)NC(C)C | -2.6% | – |
| CC(C)(C)Cl | -1.54% | – |
| CCCCOC(=O)[C@H](C)O | 1.45% | – |
| Cc1cc(O)cc(C)c1Cl | – | inactive |
| C[C@H](CCC(=O)O)[C@H]1CC[C@H]2[C@@H]3[C@H](O)C[C@@H]4C[C@H](O)CC[C@]4(C)[C@H]3CC[C@]12C | -2.53% | – |
| CCCCCCCCCCCCCCCCCBr | -2.26% [at 23.6 µM] | – |
| CCCCC1(COC(=O)CCC(=O)O)C(=O)N(c2ccccc2)N(c2ccccc2)C1=O | – | inactive |
| C=CC(=O)CCCCC | 0.224% | – |
| O=C(O)c1cccc(O)c1 | 0% | – |
| Cc1ccc(-c2ccccc2C#N)cc1 | 1.17% [at 53 µM] | – |
| c1ccc2cc3c(ccc4ccccc43)cc2c1 | – | inactive |
| CC1=NN(c2ccc(S(=O)(=O)O)cc2)C(=O)C1 | 1.54% | – |
| Cc1occc1S | 0.411% | – |
| O=C1C(c2[nH]c3ccc(S(=O)(=O)O)cc3c2O)=Nc2ccc(S(=O)(=O)O)cc21 | -4.15% | – |
| CCCCCCCCCCCSCC(=O)O | -1.79% | – |
| Nc1ccc2cc(S(=O)(=O)O)cc(O)c2c1N=Nc1ccccc1C(F)(F)F | 2.53% | – |
| COc1cc(S(N)(=O)=O)cc(C(=O)O)c1OC | 0.729% [at 53 µM] | – |
